In the library only some 1.2% were active in any assay of this set; here they are far more common.
S1P2 agonist: activates the human S1P2 receptor | actives 0.46% (n = 97,000) | activation, % at 4.5 µM | O95136 | AID 729 | S1P2-expressing cell line, agonist reporter read-out; in the data active means activation above about 16%;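 further: 0% = vehicle low control and 100% = maximal reference agonist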
Target sequence (O95136 whole entry, looked up): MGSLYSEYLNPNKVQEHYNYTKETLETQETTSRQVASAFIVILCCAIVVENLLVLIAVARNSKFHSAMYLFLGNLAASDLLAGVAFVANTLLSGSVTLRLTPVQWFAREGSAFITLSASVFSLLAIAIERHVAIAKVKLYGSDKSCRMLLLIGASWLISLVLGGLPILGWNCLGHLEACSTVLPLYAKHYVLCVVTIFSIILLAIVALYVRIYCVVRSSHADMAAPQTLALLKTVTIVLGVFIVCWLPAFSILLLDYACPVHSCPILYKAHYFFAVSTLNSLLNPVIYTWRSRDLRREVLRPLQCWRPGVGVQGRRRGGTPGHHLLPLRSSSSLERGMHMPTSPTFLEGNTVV
S1P2 blocker: antagonists of human S1P2 receptor. cell-based S1P2 antagonist assay, inhibition at 5 uM. inhibition, % at 5 µM. actives 0.21% (n = 97,000); in the data active means inhibition above about 45%;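 further: CRE beta-lactamase reporter cells expressing human S1P2 stimulated with S1P; 0% = agonist at EC80 alone and 100% = agonist plus reference antagonist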
GALR2 agonist: activates the human galanin receptor 2. activation, % (no concentration beside the values). GALR2-expressing cells, agonist activation read-out. AID 803. actives 0.48% (n = 140,000). O43603; in the data active means activation above about 5%, passing the limit was not always enough;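 further: 0% = vehicle buffer wells and 100% = reference agonist at full effect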
GALR2 blocker: antagonists of human galanin receptor 2 (GALR2); O43603; GALR2-expressing cells, antagonist mode; inhibition, % at 4 µM; actives 0.39% (n = 140,000); in the data active means inhibition above about 27%;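 further: cells stimulated with galanin 1-16 at roughly its EC80; 0% = agonist challenge control and 100% = basal control without agonist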
GALR2 ag confirm: GALR2 (human) agonism confirmed; shares compounds with GALR2 agonist; GALR2-expressing cells, agonist activation; activation, % at 5.6 µM; actives 10% (n = 460); AID 864; in the data active means activation above about 8.4%;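 further: 0% = buffer-only vehicle wells and 100% = full reference agonist response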
BLA act counter: beta-lactamase activation, GALR2 counterscreen | CHO NFAT-bla reporter, beta-lactamase FRET activation | shares compounds with GALR2 agonist | actives 10% (n = 460) | AID 865 | activation, % at 5.6 µM;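 active means activation above the screen-wide mean activation plus 3 SD, cut at about 8% in these data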;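 further: 0% = DMSO with PBS wells and 100% = thapsigargin positive control wells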
* hit, by the source's call; . = no result given.

SMILES | S1P2 agonist | S1P2 blocker | GALR2 agonist | GALR2 blocker | GALR2 ag confirm | BLA act counter
O=C(NCCN1CCOCC1)c1cc2c(=O)n3ccccc3nc2n1Cc1ccccc1 | -2 | -2 | 1 | 9 | . | .
CC1(C)CC(=O)C2=C(C1)Nc1ncnn1C2c1ccccn1 (centres undefined) | -7 | -1 | 23* | 11 | -1 | -2
CC1CCCN(c2c([N+](=O)[O-])c(=O)oc3ccccc23)C1 (centres undefined) | -4 | 24 | 28* | -5 | 0 | 1
O=C1c2ccccc2C(=O)c2c1cccc2N1CCOCC1 | 22* | -22 | 0 | -14 | . | .
O=C(COC(=O)c1ccccc1C(=O)c1ccc(Cl)cc1)NCCc1ccccc1 | . | . | -1 | 7 | . | .
COc1cc(-c2nc(S(=O)(=O)c3ccc(C)cc3)c(N3CCOCC3)o2)cc(OC)c1OC | 18* | -55 | -1 | -4 | . | .
C=CCn1c(COc2ccccc2)nnc1SC(C)C(=O)N/N=C/c1cc(Cl)ccc1O (centres undefined) | -1 | -7 | 1 | -18 | . | .
CC(C)CCSc1nc2c(c(=O)[nH]c(=O)n2C)n1CCCc1ccccc1 | -2 | -11 | -3 | 2 | . | .
Cc1ccc(NC(=O)CCC(=O)NNC(=O)c2ccco2)cc1C | -11 | 7 | 18* | 7 | -1 | -1
CCOC(=O)c1c(C)n(C)c2ccc(OCC(O)CN(CC)CC)cc12 (centres undefined) | -5 | 11 | -2 | 13 | . | .
COc1ccc(C(=O)N2CCC(O)(c3ccc(F)cc3)CC2)cc1OC | -5 | -30 | 98* | -6 | 0 | -3
CCOC(=O)/C=c1\s/c(=C\c2ccc(C(F)(F)F)cc2)c(=O)n1CC(=O)NCc1ccco1 | . | . | 0 | -5 | . | .
COc1ccc(-n2nc(C(=O)NCc3ccco3)c3c4ccccc4n(C)c3c2=O)cc1 | . | . | -1 | 12 | . | .
Cc1cc(C(=O)Cn2ncc(Cl)c(Cl)c2=O)c(C)n1CC(F)(F)F | . | . | 0 | 20 | . | .
CSc1nnc2c3cc(C)ccc3n(Cc3ccccc3)c2n1 | . | . | 10* | 8 | 7 | 3
O=C(NNC(=O)c1cc([N+](=O)[O-])ccc1Cl)c1cccs1 | . | . | -1 | 7 | . | .
COc1ccc(OC)c(CN2CCCC(C(=O)N3CCCCC3)C2)c1 (centres undefined) | 0 | 16 | 72* | 3 | 0 | -2
O=C(CCCOc1ccccc1)N1CCN(c2ccccc2)CC1 | 1 | -26 | 0 | -24 | . | .
CC(=O)c1ccc(OCCCC(=O)OCC(=O)N2CCN(c3ccccc3)CC2)cc1 | -7 | -4 | 68* | 13 | -1 | -2
CS(=O)(=O)N(CC(=O)N1CCN(c2ccc(F)cc2)CC1)c1ccc(F)c(Cl)c1 | -5 | 7 | -3 | -13 | . | .
Cc1ccc(C(Sc2ccccc2)C(Cn2cncn2)C(=O)c2ccccc2)cc1 (centres undefined) | -3 | -10 | 0 | 2 | . | .
COc1ccc(C2CC(C(F)(F)F)n3nc(C(N)=O)c(Cl)c3N2)cc1OC (centres undefined) | 24* | 16 | 1 | 8 | . | .
COC(=O)Cn1c(=NC(=O)c2sc3ccccc3c2Cl)sc2cc(S(N)(=O)=O)ccc21 | . | . | 0 | 1 | . | .
O=C(O)C(Cc1ccccc1)N1Cc2ccccc2C1=O (centres undefined) | -5 | -4 | 11 | -3 | -1 | -3
COc1cccc(NC(=O)CCNC(=O)Cn2ccc3ccccc3c2=O)c1 | -3 | 0 | -1 | -16 | . | .
SMILES | S1P2 agonist | S1P2 blocker | GALR2 agonist | GALR2 blocker | GALR2 ag confirm | BLA act counter
CCOC(=S)SCC(=O)Nc1nc(-c2ccc(Br)cc2)cs1 | . | . | 16* | 8 | 5 | -4
COc1cccc(N2CCN(c3ncnc4c3[nH]c3ccccc34)CC2C)c1 (centres undefined) | . | . | 0 | 21 | . | .
CC(C)c1ccc(-c2nc(N3CCCCCC3)nc3n[nH]c(N)c23)cc1 | -5 | 5 | -3 | -3 | . | .
O=C(NCc1ccco1)c1cccc(F)c1 | -3 | 21 | 8 | -9 | -1 | -1
CC(C)CC(=O)OCc1cn(-c2ccccc2)nn1 | -5 | 3 | -1 | -15 | . | .
COc1cccc(CNC(=O)CSCc2cnn(-c3ccccc3)c2-n2cccc2)c1 | -5 | -1 | -4 | -11 | . | .
Cc1ccc(OCCCCn2ccnc2)c(Cl)c1 | -5 | 0 | -3 | -3 | . | .
COC(=O)c1ccc(NC(c2ccc(Cl)cc2)P(=O)(OC)OC)cc1 (centres undefined) | . | . | 0 | -8 | . | .
Cc1[nH]nc(N=CC2=C(O)CC(C)(C)CC2=O)c1-c1ccccc1 | -5 | 0 | 14* | 2 | -1 | -3
COc1cc(NC(=O)c2ccc(Cl)cc2Cl)ccc1-c1cc2ccccc2oc1=O | 4 | 23 | 13* | -14 | 6 | 2
O=C(COC(=O)c1cc(Cl)ccc1Cl)NCCN1C(=O)CSC1=O | . | . | 12* | 19 | -1 | -3
N=c1oc2ccccc2cc1-c1nc(-c2ccccc2)cs1 | . | . | 20* | 1 | 3 | 5
N=c1oc2cc(O)ccc2cc1C(=O)Nc1nc2ccccc2s1 | . | . | 25* | -37 | 36* | 94*
Cc1ccc2nc3c(cc(C#N)c(=O)n3CC3CCCO3)c(=O)n2c1 (centres undefined) | . | . | 6.8* | -5 | . | .
Cc1onc(-c2ccccc2)c1C(=O)N/N=C/c1cc2c(cc1Cl)OCO2 | . | . | -1 | -3 | . | .
CCCOc1ccccc1Cn1c(=O)oc2ccc(C)cc21 | 4 | -15 | 0 | 14 | . | .
CCCCNC(=O)c1ccc(Cn2c(=S)[nH]c3c([nH]c4ccc(OC)cc43)c2=O)cc1 | . | . | 10* | 5 | 3 | 0
Cc1cccc(NC(=O)/C(C#N)=C/c2cn(CC(=O)NCc3ccco3)c3ccccc23)c1 | . | . | 31* | -2 | 14* | 13*
O=C(Cc1n[nH]c(=O)[nH]c1=O)N/N=C/c1cccc(O)c1 | -5 | -14 | 15* | 2 | -1 | -2
Cc1cccc(-n2c(CCc3ccccc3)nnc2SCC(=O)c2ccccc2)c1 | . | . | 0 | -1 | . | .
O=C(Cc1sc(-c2ccccc2Cl)nc1-c1ccccc1)Nc1ccc(F)cc1 | -8 | -11 | -2 | -6 | . | .
O=C(NCCO)c1ccc2c(c1)S(=O)(=O)c1ccccc1C2=O | -3 | 1 | 0 | -5 | . | .
Cc1ccc(C(=O)CSc2nc3cccnc3n2C)cc1 | -3 | 8 | -2 | -8 | . | .
CCCCOc1ccc(NC(=S)Nc2cc(C)nc(SCCCC)n2)cc1 | . | . | -1 | 4 | . | .
Cc1ccc(C)c(C(=O)Cn2ncc(Cl)c(Cl)c2=O)c1 | -9 | 20 | -2 | 20 | . | .
CCc1nc2ccccc2c(C(=O)OCC(=O)Nc2cccc(S(=O)(=O)N3CCOCC3)c2)c1C | 18* | 15 | 0 | 13 | . | .
O=c1oc2c(CN3CCOCC3)c(O)ccc2c2c1CCCC2 | . | . | 5.0* | -1 | . | .
CC(=O)Nc1ccc(Nc2ncnc3c2cnn3-c2ccc(C)cc2C)cc1 | -7 | -1 | 76* | -5 | -1 | -2
Cc1cc(C)c(NC(=O)COc2ccccc2C(=O)Nc2ccc3c(c2)oc2ccccc23)c(C)c1 | 1 | 14 | 1 | -9 | . | .
